# High-throughput results from PubChem.
# TDP1 cell noCPT = qHTS for Inhibitors of human tyrosyl-DNA phosphodiesterase 1 (TDP1): qHTS in cells in absence of CPT. DT40 Tdp1-/- hTDP1 cells, no CPT, ATP luminescence, 48 h. Potency, µM (top dose mostly 46.2 µM), inactives show at the highest dose activity change, negative = growth inhibition, usual class: inhibitors. actives 15% (n = 420,000); note: potency is the fitted concentration of half-maximal effect; nearly all actives have a fitted effect of over 55% in size
#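 Camptothecin absent (DMSO only). Human TDP1-complemented DT40 knockout cells, 400 cells/well, 37 °C for minimum 48 hr; ATP measured via CellTiter-Glo, 30 min dark incubation, luminescence.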
# HT1080 IDH1KD tx = HT-1080 IDH1 knockdown cell toxicity (counter line). actives 2% (n = 360,000). Potency, µM (doses to about 46.1 µM), without a hit: top-dose activity, negative = toxicity, most hits filed as cytotoxic. HT-1080 IDH1 knockdown viability, ATP luminescence, 48 h;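 note: potency is the fitted concentration of half-maximal effect; 0% = DMSO wells and -100% = cell-free medium wells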
#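 After a 2 h attachment period, IDH1KD HT-1080 cells took pin-transferred compound for 48 h at 37 °C; ATP-based luminescence after 10 min room-temperature reagent incubation reported viability.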
# IL1B secr inh = blocks inflammasome-driven IL-1 beta release. AID 743279. THP-1 LPS/ATP IL-1B secretion, AlphaLISA, 16 h; hits give low values. actives 4.7% (n = 360,000). activity change, % at 57.5 µM; in the data active = activity change below about -50%; inconclusive = mostly about -30% to -49%
#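 THP-1 cells pretreated 1 hr with compounds (up to 57.5 uM final), then stimulated with LPS (250 ng/mL final) plus ATP (1.25 mM final); secreted IL-1B measured by AlphaLISA after 16 hr, decreased signal indicating inhibition.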
# DT40 TDP1 CPT = DT40-hTDP1 cell growth loss with CPT. AID 686979. Potency, µM (top dose mostly 46.2 µM), without a hit: top-dose activity change, negative = growth inhibition, actives largely listed as inhibitors. chicken DT40 Tdp1-/-;hTDP1 cells + 20 nM CPT, ATP luminescence, 48 h. actives 12% (n = 420,000); note: potency is the fitted concentration of half-maximal effect; nearly all actives have a fitted effect of over 55% in size
#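 Chicken DT40 Tdp1-/- cells stably complemented with human TDP1 were seeded at 400 cells/well in medium containing 20 nM camptothecin, exposed to pin-transferred compounds, and grown at 37 °C for at least 48 hr. Viability was read as ATP luminescence.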
# HT1080NT lethal = kills 2HG-producing HT-1080-NT fibrosarcoma cells; HT-1080-NT fibrosarcoma viability, CellTiter-Glo ATP luminescence, 48 h; Potency, µM (series often up to 46.1 µM), inactives show at the top dose activity, negative = less viability, most hits filed as cytotoxic; actives 1.6% (n = 360,000); AID 686970;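 note: NT is the 2HG producing partner of a matched IDH1 knockdown line; potency is the fitted concentration of half-maximal effect; 0% = DMSO-treated cells and -100% = media-only wells without cells; nearly all actives have a fitted effect of over 55% in size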
#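 Read-out is CellTiter-Glo luminescence after 10 minutes at room temperature, following 48 hours' compound treatment of HT-1080-NT cells (750 cells/well, RPMI, 5% FBS, 37 degrees C).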
# Active calls of the source: *; i = inactive; ? = inconclusive; . = no result given. Shown are actives, neighbours in structure and some others; about 19% of the full set was active somewhere. Unless noted, calls come from the whole dose curve; as a rule, active = well fitted curve in the direction sought with a large enough effect; inconclusive = small, poorly fitted or top-dose-only effect, or another doubt; inactive = no such curve, though single readings can be large; an effect the other way counts as inactive or inconclusive. Unless noted, % is set by controls: 0 for no effect and ±100 for the full control effect.
SMILES,TDP1 cell noCPT,HT1080 IDH1KD tx,IL1B secr inh,DT40 TDP1 CPT,HT1080NT lethal
CC1Cc2ccccc2N1C1=NS(=O)(=O)c2ccccc21 (centres undefined),-19%,1%,-27,-10%,5%
COc1ccc(N(CC2CO2)S(=O)(=O)c2ccccc2)cc1 (centres undefined),?,?,-69*,?,-26%
CCc1ccc(CN(C)C(=O)CCc2nnc(Cc3cccc(C)c3)o2)nc1,-13%,-5%,20,-18%,-19%
S=C(Nc1ccc(Oc2ccccc2)cc1)NC1CCCCCC1,23µM*,?,-76*,21µM*,?
COc1ccc(-c2csc(C(C)(O)c3ccc(F)c(F)c3)n2)cc1OC (centres undefined),?,1%,0,18µM*,24%
CCc1ccc(NC(=O)CSc2cn(CC(=O)N3CCOCC3)c3ccccc23)cc1,?,.,.,-5%,.
CCOc1ccc(C(=O)N2CCN(Cc3cc(=O)n4nc(-c5cccc(OC)c5)sc4n3)CC2)cc1,21µM*,.,.,?,.
O=C(Cn1cc(S(=O)(=O)Cc2ccccc2F)c2ccccc21)N1CCOCC1,-14%,-2%,0,-12%,-1%
CC1CCCN(S(=O)(=O)c2ccc(C(=O)Nc3nnc(-c4ccccn4)o3)cc2)C1 (centres undefined),21µM*,-6%,14,?,-3%
O=C(CSc1nnc(-c2ccccc2O)o1)N1CCOCC1,-3%,-3%,-10,-12%,3%
Cc1ccc(S(=O)(=O)C(CNC(=O)c2c(F)cccc2F)c2ccco2)cc1 (centres undefined),23µM*,.,.,?,.
COc1cccc(CNC(=O)c2cc(S(=O)(=O)N3CCCCC3)ccc2C)c1,?,1%,-2,-29%,-1%
Cc1cnc(CNc2cc(-c3cccc(NS(C)(=O)=O)c3)ncn2)cn1,-6%,.,.,-1%,.
COc1cccc(CNC(=O)Cn2c(=O)n(CCC(=O)N3CCCCC3)c(=O)c3sccc32)c1,10%,2%,21,-8%,15%
CC1CCN(CC(O)COC2CCC(C(C)(C)C)CC2)CC1 (centres undefined),18µM*,-19%,?,23µM*,?
O=c1c2c3c(sc2nc(NCCOCCO)n1Cc1ccco1)CCCCC3,-8%,-9%,22,?,7%
Cc1cccc(-n2c3nc(=O)[nH]c(=O)c-3cc3ccc(Cl)cc32)c1C,8.2µM*,.,.,?,.
Cc1ccccc1-n1c(SCc2ccc(Cl)cc2)nc2[nH]ncc2c1=O,18µM*,.,.,16µM*,.
O=C(NCC(=O)N1CCN(Cc2c(F)cccc2Cl)CC1)c1cccc(Cl)c1,16µM*,-26%,-8,6.5µM*,-22%
Cc1ccc2[nH]c(CCN(C)C)c(CN3CCOCC3)c2c1,?,2%,-24,21µM*,1%
COC(=O)c1sccc1NC(=S)N1CCN(c2cccc(C)c2C)CC1,23µM*,-8%,19,18µM*,-20%
Cc1ccc(CNC(=O)C2CCN(c3ncnc4c3nc3n4CCCCC3)CC2)cc1,4%,.,.,12%,.
CCCCC(=O)Nc1nc(C)c(-c2csc(Nc3ccccc3OC)n2)s1,?,-4%,-19,23µM*,-1%
O=C(Nc1cccc(NC(=O)c2ccccc2[N+](=O)[O-])n1)c1ccccc1[N+](=O)[O-],9.2µM*,10%,6,6.5µM*,7%
O=C(NC1CCS(=O)(=O)C1)c1ccc(N2CCCCC2)c([N+](=O)[O-])c1 (centres undefined),-22%,7%,i,-9%,2%
SMILES,TDP1 cell noCPT,HT1080 IDH1KD tx,IL1B secr inh,DT40 TDP1 CPT,HT1080NT lethal
CCOC(=O)c1c(NC(=O)CSc2nnc(-c3ccccc3C)n2C)sc(C(C)=O)c1C,12µM*,-5%,?,18µM*,7%
CC(C)(C)OC(=O)NCc1ccc(CNC(=O)c2nc[nH]c2C(=O)N2CCc3ccccc3C2)cc1,18µM*,4%,7,?,5%
CCCOc1ccc(-c2nc3ccc(Br)cc3c(=O)o2)cc1,-9%,.,.,-6%,.
CCN(CC)CCNC(=O)c1c(C)n(-c2ccccc2)c2cc(Br)c(OC)cc12,18µM*,16µM*,?,?,?
O=C(O)c1ccc(NC(=O)C2C3CCC(O3)C2C(=O)O)cc1 (centres undefined),14%,-17%,127,-17%,-28%
CC1CCN(Cc2ccc(NC(=O)C3CCN(c4nnc(-n5cccc5)s4)CC3)cc2)CC1,?,-10%,-6,18µM*,-15%
CCn1cc(C(=O)N[C@H](C)c2ccccc2)c(=O)c2cc(F)c(N3CCN(C)CC3)cc21,?,-15%,-74*,?,-1%
COc1ccccc1CNCC(=O)Nc1cc(S(=O)(=O)N2CCOCC2)ccc1Cl,16µM*,11%,4,?,3%
COc1ccc(CC(=O)NNC(=O)c2c(-c3ccccc3Cl)noc2C)cc1OC,-4%,6%,14,11%,10%
CC1CCCN(C(=O)c2cccc(S(=O)(=O)NCc3ccccc3)c2)C1 (centres undefined),?,-2%,35,?,-2%
Cc1ccc(/C=C/C(=O)N2CCCC(C)C2)cc1 (centres undefined),?,10%,4,-7%,17%
N#C/C(=C\c1c(N(Cc2ccccc2)Cc2ccccc2)nc2ccccn2c1=O)C(N)=O,?,0%,?,?,0%
CCn1c(C)nc2cc(C(=O)NN=C(C)c3ccc(C#N)cc3)ccc21,-19%,-1%,-4,5%,-10%
Cc1ccc(C)c(N2CCN(C(=O)C(C)n3c(C)c4cnn(-c5ccccc5)c(=O)c4c3C)CC2)c1 (centres undefined),16µM*,.,.,21µM*,.
